Source: PubChem
Shown are actives, neighbours in structure and some others; about 3.6% of the full set was active somewhere.
HSP90 refold inh – inhibitors of HSP90 luciferase refolding in rabbit reticulocyte lysate | 290,000 compounds, 0.91% hits | AID 1789 | inhibition, % at 5.6 µM | luciferase refolding luminescence, 3 h;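 active means inhibition above the screen-wide mean plus 3 SD, computed separately per campaign, cut at about 16% in these data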;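 further: 0% = DMSO wells and 100% = 60 µM geldanamycin wells; inhibitors lower the luminescence because luciferase stays unfolded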
Peg3 prom inh – inhibitors of Peg3 promoter; HeLa PEG-Prom luciferase reporter, luminescence, overnight; inhibition, % at 20 µM; 360,000 compounds, 1.7% hits;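 active means inhibition of at least 50% at 20 µM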
KKLEB cytotox – counter-screen for CF NF-kB inhibitors: cytotoxicity. 360,000 compounds, 0.36% hits. AID 602141. activity change (cytotoxicity), % at 5 µM. KKLEB CF airway cells viability, ATPlite luminescence, overnight; stronger effect = lower value; cells stimulated with P. aeruginosa culture filtrate;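 active means corrected activity change at or below -50% at 5 µM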
Mdm2 MdmX PPI – disrupts the human Mdm2-MdmX interaction; O15151+Q00987; SaOS-2 split-luciferase Mdm2/MdmX complementation, luminescence; inhibition, % at 8 µM; 330,000 compounds, 3% hits; AID 485346;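 active means inhibition of at least 50% at 8 µM in the primary screen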
Target sequence (O15151 whole entry, looked up): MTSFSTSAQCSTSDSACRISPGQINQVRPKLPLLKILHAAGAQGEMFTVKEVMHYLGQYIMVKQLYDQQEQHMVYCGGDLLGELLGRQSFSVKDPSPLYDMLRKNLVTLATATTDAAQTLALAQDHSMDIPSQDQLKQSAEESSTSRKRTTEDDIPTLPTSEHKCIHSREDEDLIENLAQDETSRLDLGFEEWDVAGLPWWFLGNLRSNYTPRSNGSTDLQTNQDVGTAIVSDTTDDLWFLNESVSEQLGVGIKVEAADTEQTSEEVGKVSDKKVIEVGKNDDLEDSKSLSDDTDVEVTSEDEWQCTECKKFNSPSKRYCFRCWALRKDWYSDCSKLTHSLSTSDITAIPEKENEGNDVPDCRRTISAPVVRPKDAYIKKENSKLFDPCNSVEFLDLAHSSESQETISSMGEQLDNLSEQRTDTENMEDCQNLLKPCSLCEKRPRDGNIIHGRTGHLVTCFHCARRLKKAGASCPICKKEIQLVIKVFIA
Target sequence (Q00987 whole entry, looked up): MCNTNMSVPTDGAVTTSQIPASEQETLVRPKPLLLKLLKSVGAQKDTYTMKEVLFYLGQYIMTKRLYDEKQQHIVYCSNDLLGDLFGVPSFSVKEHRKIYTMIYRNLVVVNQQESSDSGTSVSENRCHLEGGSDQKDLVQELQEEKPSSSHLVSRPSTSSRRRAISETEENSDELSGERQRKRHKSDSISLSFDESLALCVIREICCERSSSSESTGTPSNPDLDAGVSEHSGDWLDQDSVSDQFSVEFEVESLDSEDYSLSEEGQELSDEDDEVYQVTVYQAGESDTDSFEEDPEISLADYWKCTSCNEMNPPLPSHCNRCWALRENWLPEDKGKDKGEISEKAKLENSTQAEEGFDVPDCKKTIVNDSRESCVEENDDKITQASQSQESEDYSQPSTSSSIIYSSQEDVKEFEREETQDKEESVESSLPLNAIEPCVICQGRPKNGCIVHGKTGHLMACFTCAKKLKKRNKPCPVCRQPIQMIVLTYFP
LGR2 inh – blocks bursicon-induced cAMP signaling via Drosophila LGR2; inhibition, % at 9.99 µM; AID 720647; HEK293 LGR2, CRE-luciferase, bursicon-stimulated, 4 h; 380,000 compounds, 0.35% hits;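 active means drop in luminescence signal, shown as inhibition above about 50% in the replicate tests, limit read from the data, passing the limit was not always enough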;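 further: agonist challenge used bursicon conditioned medium at about half maximal strength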
CF NFkB inh – inhibitors of cystic fibrosis induced NF-kB; AID 588850; 360,000 compounds, 0.86% hits; KKLEB NF-kB-GFP reporter, PAF-induced, GFP fluorescence overnight; inhibition, % at 5 µM;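 active means at least 50% inhibition at 5 µM, scaled per plate between neutral and stimulator controls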;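 further: PAF is a Pseudomonas aeruginosa culture filtrate used as stimulus; plate controls were PAF-stimulated DMSO wells for no effect and unstimulated DMSO wells for full effect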
Mdm2-MdmX conf – human Mdm2/MdmX binding inhibition, confirmed | inhibition, % at 8 µM | AID 489028 | shares compounds with Mdm2 MdmX PPI | 10,000 compounds, 55% hits | luminescent assay; in the data active means inhibition above about 40%
FLuc counter – inhibits full-length luciferase, flagging false Mdm2/MdmX hits | shares compounds with Mdm2 MdmX PPI | SaOS-2 full-length luciferase counterscreen, luminescence | inhibition, % at 8 µM | 6,200 compounds, 77% hits;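 active means mean inhibition at 8 µM reaching about 37%, which flags the compound as non-specific, limit read from the data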;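 further: p53-null SaOS-2 cells with luciferase driven by a doxycycline-inducible promoter; compound on cells about two nights before reading with doxycycline added after day one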
* = called active by the depositor; x = no result shown.

SMILES | HSP90 refold inh | Peg3 prom inh | KKLEB cytotox | Mdm2 MdmX PPI | LGR2 inh | CF NFkB inh | Mdm2-MdmX conf | FLuc counter
Cc1nn(-c2ccccc2)c(C)c1/C=N/NC(=O)c1cc(C23CC4CC(CC(C4)C2)C3)[nH]n1 | 4 | 49 | -4 | 63* | 10 | -6 | 30 | x
O=C(O)c1cccc(Nc2ncnc3ccccc23)c1 | 4 | -10 | -13 | -22 | 13 | 10 | x | x
Cc1onc(-c2ccccc2Cl)c1C(=O)O/N=C(\N)c1ccccc1 | 0 | 37 | 10 | 100* | 30 | -9 | 92* | 112*
Cc1ccc(S(=O)(=O)n2nc(-n3c(C)ccc3C)c3c(F)cccc32)c2ccccc12 | 1 | 15 | -12 | 50* | -30 | -6 | 3 | x
O=C(O)CNC(=O)C(c1ccccc1)c1ccccc1 | -3 | 1 | 2 | -12 | -2 | 9 | x | x
O=C(c1cccc(S(=O)(=O)N2CCc3ccccc32)c1)N1CCN(c2ccccn2)CC1 | 1 | 31 | 9 | 85* | -9 | 9 | 84* | 39*
COCCNC(=O)C[C@H]1CC[C@@H]2[C@H](COC[C@@H](O)CN2S(=O)(=O)c2ccccc2C)O1 | x | x | x | x | -7 | x | x | x
C[C@@H]1CCCCO[C@H](CN(C)C)[C@@H](C)CN([C@@H](C)CO)C(=O)c2cc(NS(=O)(=O)c3ccccc3)ccc2O1 | x | x | x | x | 0 | x | x | x
COc1ccc(-n2ncc(Cl)c(Cl)c2=O)cc1 | 0 | 105* | -78* | 100* | 106* | 89* | 99* | 52*
C=C(NC(=O)C(=C)NC(=O)c1csc(C2=NC3c4csc(n4)C4NC(=O)c5csc(n5)C([C@@](C)(O)C(C)O)NC(=O)C5CSC(=N5)/C(=C\C)NC(=O)C(C(C)O)NC(=O)c5csc(n5)[C@]3(CC2)NC(=O)C(C)NC(=O)C(=C)NC(=O)C(C)NC(=O)C(C(C)CC)NC2C=Cc3c(C(C)O)cc(nc3C2O)C(=O)OC4C)n1)C(N)=O (stereo partly drawn) | x | x | x | 94* | x | x | 56* | 58*
Cc1ccc(/C=N/NC(=O)c2ccc3c(c2)OCCO3)s1 | 11 | -190 | 7 | 16 | -70 | -14 | x | x
COc1ccc(/C=N/NC(=O)c2cccc([N+](=O)[O-])c2)c2ccccc12 | 3 | 21 | -20 | 86* | 5 | 31 | 23 | x
Cc1ccc(S(=O)(=O)N2CC[C@@H]3[C@@H](CO)N(C)c4ccc(-c5ccc(C#N)cc5)cc4[C@@H]32)cc1 | x | x | x | x | 15 | x | x | x
COc1ccccc1S(=O)(=O)N1CC[C@@H]2[C@@H](CO)N(C)c3ccc(-c4ccc(F)cc4)cc3[C@@H]21 | x | x | x | x | 6 | x | x | x
CC=Cc1ccc2n(c1=O)C[C@H]1[C@H](CO)[C@@H](C(=O)NCCc3ccncc3)[C@@H]2N1CCc1ccccc1 (mixture of isomers) | x | x | x | x | -13 | x | x | x
C[C@@H]1CN([C@H](C)CO)C(=O)c2cc(C#CCN(C)C)cnc2O[C@H]1CN(C)C(=O)Cc1cccnc1 | x | x | x | x | 11 | x | x | x
CCc1ccc(OCCNC(=O)c2ccccc2SCc2ccc(F)cc2)cc1 | 6 | 22 | -16 | 17 | x | 12 | x | x
CO[C@@H]1CN(C)C(=O)c2cc(NS(=O)(=O)CC(F)(F)F)ccc2OC[C@@H](C)N(Cc2nccs2)C[C@@H]1C | x | x | x | x | -1 | x | x | x
O=C(CCCCCn1c(=S)[nH]c2ccc(N3CCOCC3)cc2c1=O)NCCc1ccccc1 | -1 | 0 | 11 | 51* | -22 | 1 | -10 | x
Cc1ccc(S(=O)(=O)N[C@H]2C=C[C@H](CC(=O)N3CCN(c4ccccc4)CC3)O[C@@H]2CO)cc1 | x | x | x | x | 4 | x | x | x
Cc1sc(NC(=O)CSc2nnc(COc3ccc(Cl)cc3)n2C)c(C#N)c1C | 1 | 24 | -30 | 52* | x | 15 | 34 | x
CC1=C(C)/C(=N\OS(=O)(=O)c2ccccc2)C=CC1=O | 3 | 106* | 4 | 95* | -9 | -12 | 84* | 53*
Nc1ccc(C(=O)OCc2nc3cc4ccccc4cc3[nH]2)cc1 | 2 | -31 | 6 | 74* | 13 | -4 | 82* | 34
CC(=O)N[C@H]1CC[C@@H](CCNC(=O)C2CCCCC2)O[C@@H]1CO | x | x | x | x | -9 | x | x | x
Cc1cccc(N=N/C(=C\O)C(=O)c2cccs2)c1 | -3 | 49 | 15 | 40 | -93 | 26 | x | x
SMILES | HSP90 refold inh | Peg3 prom inh | KKLEB cytotox | Mdm2 MdmX PPI | LGR2 inh | CF NFkB inh | Mdm2-MdmX conf | FLuc counter
C[C@@H]1CN([C@H](C)CO)C(=O)c2cc(NC(=O)CCCCCC(=O)Nc3ccccc3N)ccc2O[C@H]1CN(C)S(=O)(=O)c1ccc(F)cc1 | x | x | x | x | 18 | x | x | x
C[C@H](CO)N1C[C@H](C)[C@@H](CN(C)C(=O)Nc2ccccc2)Oc2ccc(NS(=O)(=O)c3ccc(F)cc3)cc2CC1=O | x | x | x | x | -14 | x | x | x
C=CCc1cccc(/C=N/NC(=O)c2ccccc2OC)c1O | 0 | -77 | 8 | 66* | -27 | -26 | 70* | 47*
CN(c1ccc(F)cc1)S(=O)(=O)c1ccc(Cl)c(C(=O)Nc2ccncc2)c1 | x | 3 | -32 | 52* | 11 | 18 | 28 | x
Cc1ccc(S(=O)(=O)N[C@@H]2CC[C@H](CCn3cc(C4CCCC4)nn3)O[C@@H]2CO)cc1 | x | x | x | x | -3 | x | x | x
CCCOc1c(OC)cccc1C1CC(=O)Nc2cc3c(cc21)OCCO3 (stereo not drawn) | 2 | 22 | -12 | 52* | x | 13 | 55* | 68*
CCC(=O)Nc1ccc2c(c1)OC[C@H](C)N(Cc1ccncc1)C[C@H](C)[C@@H](OC)CN(C)C2=O | x | x | x | x | 0 | x | x | x
CCOC(=O)c1c(C)n(-c2ccc(C)cc2)c2ccc(OCC(O)CNCC3CCCO3)cc12 (stereo not drawn) | 9 | 86* | -37 | 78* | x | 41 | 42* | 62*
N/C(=N\NC(=O)c1cccs1)c1cc2ccccc2oc1=O | 1 | -5 | -3 | 3 | -12 | -8 | x | x
Cc1cccc(NC(=O)c2sc3nc(-c4ccc(F)cc4)cn3c2C)n1 | 5 | -46 | 0 | 0 | x | -16 | x | x
O=C1C=C(c2ccc3c(c2)OCO3)C[C@@H](c2ccc3c(c2)OCO3)C1 | x | -12 | -2 | 5 | 17 | 1 | x | x
COc1cc(-c2noc(C)c2/C=C/c2ccc(OC(C)=O)cc2)cc(OC)c1OC | -1 | -34 | -37 | 84* | -1 | 28 | 90* | 94*
O=C(COc1ccc([N+](=O)[O-])cc1)Nc1nc(-c2ccccn2)cs1 | x | 15 | 6 | 76* | 5 | 14 | 81* | 36
COc1cc(/C=C2\CCC/C(=C\c3ccc(O)c(OC)c3)C2=O)ccc1O | 3 | 105* | -16 | 100* | -3 | -11 | 89* | 22
O=c1c2c3nc4ccccc4nc3n(/N=C/c3ccccn3)c2ncn1-c1ccccc1 | 1 | 23 | 10 | 74* | 4 | -141 | 49* | 55*
CCOC(=O)Cc1csc(NC(=S)NC(=O)c2ccccc2)n1 | 4 | -11 | 7 | 0 | 9 | 3 | x | x
COc1ccccc1-c1c(C#N)c(N)nc2c1CCc1ccccc1-2 | 4 | 28 | 3 | 70* | 21 | 20 | 70* | 53*
C=C(C(=O)Oc1ccccc1C(C)(C)C)c1ccccc1 | x | x | x | 96* | x | x | 49* | 34
